CHO-K1 Ca ag: counter-screen for M1 agonists: effect in parental CHO-K1 cells. activation, % at 3 µM. actives 0.48% (n = 360,000). AID 602248. Fluo-8 calcium fluorescence; scaled to maximal ATP response, vehicle zero; in the data active = activation above about 15%;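 note: untransfected CHO-K1 host cells lacking M1 receptor as counterscreen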
M1 ag: agonists of human M1 muscarinic receptor; activation, % at 3 µM; actives 0.33% (n = 360,000); CHO-K1 hM1, Fluo-8 calcium fluorescence, agonist mode; 0% DMSO, 100% acetylcholine EC100; P11229; AID 588814;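 active = activation above the run's mean compound activation plus 3 SD, cut at about 16% in these data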;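 note: peak over basal fluorescence ratio within a 140 s kinetic read after compound addition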
Target sequence (P11229 whole entry, looked up): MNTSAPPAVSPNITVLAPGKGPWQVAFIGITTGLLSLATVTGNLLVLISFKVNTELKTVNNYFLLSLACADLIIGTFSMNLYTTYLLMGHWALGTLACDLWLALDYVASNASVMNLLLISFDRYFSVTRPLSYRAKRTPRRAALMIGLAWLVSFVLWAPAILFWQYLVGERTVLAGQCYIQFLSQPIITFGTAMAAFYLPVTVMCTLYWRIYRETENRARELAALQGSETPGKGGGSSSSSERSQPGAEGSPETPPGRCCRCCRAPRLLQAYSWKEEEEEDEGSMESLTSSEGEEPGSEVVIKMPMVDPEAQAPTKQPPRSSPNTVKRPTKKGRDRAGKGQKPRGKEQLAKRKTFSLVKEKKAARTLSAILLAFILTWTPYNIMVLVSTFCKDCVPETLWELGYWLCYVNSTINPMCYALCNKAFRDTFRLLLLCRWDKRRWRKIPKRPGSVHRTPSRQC
CHO-K1 Ca antag: counter-screen for M1 antagonists: effect in parental CHO-K1 cells; ATP-induced calcium, Fluo-8 fluorescence; inhibition, % at 3 µM; actives 0.6% (n = 360,000); AID 602250;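 active = inhibition above a per-plate cutoff, the plate's mean sample inhibition plus 3 SD, cut at about 24% in these data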
CHO-K1 Ca PAM: nonselective activator or artifact in parental CHO-K1 calcium assay. ATP EC20, Fluo-8 calcium fluorescence; 0% at ATP EC20, 100% at ATP max. activation, % at 3 µM. actives 0.02% (n = 360,000). AID 602247;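 active = activation above the run cutoff, the mean activation of all test compounds plus 3 SD, cut at about 40% in these data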;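 note: peak over basal fluorescence ratio in a 140 s read after ATP addition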
CHRM1 PAM: human CHRM1 positive allosteric modulation; P11229; CHO-K1 hM1, Fluo-8 calcium fluorescence, ACh EC20; 0% = ACh EC20, 100% = maximal ACh; activation, % at 3 µM; actives 0.088% (n = 360,000); AID 588819; in the data active = activation above about 19%, passing the limit was not always enough
M1 antag: blocks human M1 muscarinic receptor. P11229. CHO-K1 hM1, Fluo-8 calcium fluorescence, ACh EC80 antagonist. inhibition, % at 3 µM. actives 1.3% (n = 360,000);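 active = percent inhibition above its own plate's cutoff, namely the mean of that plate's compound wells plus 3 SD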;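 note: peak over basal fluorescence ratio during 140 s after agonist addition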
Large screens that a line does not name were inactive; ! = not confirmed by another sample. Rows were chosen to be rich in hits. Some 2.3% of all compounds tested hit in one or more screens of this group.

O=C(c1cc(COc2ccc3ncccc3c2)on1)N1CCCCCC1	none
C=CCN1C(=O)c2ccc(C(=O)N(CC(C)C)c3c(N)n(CCCC)c(=O)[nH]c3=O)cc2C1=O	none
CCCCN1C(=O)Cc2c1nc(N)c1c(N)nc(N(CCC)CCC)c(C#N)c21	CHO-K1 Ca antag 25
CCN1CCN(c2ccc(NC(=O)c3ccccc3F)cc2Cl)CC1	M1 antag 84.1
c1ccc(-c2csc(-n3cnnn3)n2)cc1	CHO-K1 Ca antag 29.6
CN(c1ccc(C(=O)Nc2ccccn2)cc1)S(=O)(=O)c1ccccc1	none
Cc1ccc(-n2nnnc2Sc2ccc(S(=O)(=O)NCCN(C)C)cc2[N+](=O)[O-])cc1	M1 antag 86
CN(CC(=O)Nc1ccc(Cl)c(Cl)c1)CC(=O)N1CCCCCC1	M1 antag 71
COc1ccc(C(=O)N/C(=C/c2ccc(Cl)cc2)C(=O)Nc2ccc(C(=O)O)cc2)cc1	CHO-K1 Ca antag 25
COC(=O)c1ccccc1NC(=O)CSc1nc(N)cc(N)n1	CHO-K1 Ca antag 26
CCc1nc2ccc(C(=O)NCCNC(C)=O)cn2c1N(CCC(C)C)CCN(C)C	none
Cc1noc(C)c1S(=O)(=O)Nc1c(C)n(C)n(-c2ccccc2)c1=O	CHO-K1 Ca antag 31.1
Cc1ccc(OCCCCN2CCc3ccccc3C2)cc1	none
O=C(COc1ccc(Cl)cc1)Nc1ccc(C(=O)NCc2cccnc2)cc1	none
CCCCOP(=O)(c1ccc(N(C)C)cc1)C(Nc1ccccc1)c1ccccc1 (stereo not given)	CHO-K1 Ca ag 26.6
COc1ccc(C)cc1NC(=O)COC(=O)Cc1ccc(-c2ccccc2)cc1	none
Cc1cccc(-n2nnnc2SCn2nnc3ccccc3c2=O)c1	CHO-K1 Ca antag 27
COCc1c(C(=O)N2CCN(c3ccccc3C)CC2)oc2ccccc12	none
COc1ccc(C2=NOC(Cn3nc(C(=O)NCc4ccco4)cc3-c3ccccc3)C2)cc1 (stereo not given)	M1 antag 33
CCCN(C(=O)CSCc1c(C)noc1C)c1c(N)n(Cc2ccccc2)c(=O)[nH]c1=O	none
Cc1ccc(S(=O)(=O)c2ccc(Cl)cc2)cc1S(=O)(=O)NC(C)C(=O)O (stereo not given)	none
COc1ccc(OC)c(C(C(=O)NC2CCCCC2)N(Cc2ccco2)C(=O)c2ccccn2)c1 (stereo not given)	none
CCc1nc2ccc(C(=O)NCc3ccccc3OC)cn2c1N(CCC(C)C)CCN(C)C	M1 ag 42.4, M1 antag 39.1
CN(C)c1ccc(-c2ccnc3c2CC(C)(C(=O)NCCc2ccccc2)O3)cc1 (stereo not given)	none
Clc1cccc(CNc2ccn3nc(-c4cccs4)cc3n2)c1	none
COc1ccccc1NS(=O)(=O)c1cccc(NC(=O)Nc2ccc(Cl)cc2)c1	CHO-K1 Ca antag 38.1, M1 antag 44.0
CN(CCC(=O)Nc1ccc(Cl)cc1)Cc1ccccc1	none
CCOC(=O)N1CCN(C(=O)c2cnc(Nc3ccccc3OC)c3ccccc23)CC1	M1 antag 33
Cc1ccc(OCC(=O)Nc2cnn(CCCC(=O)O)c2)c([N+](=O)[O-])c1	none
COc1ccccc1NC(=O)C(Sc1ccccc1)c1ccccc1 (stereo not given)	none
CN(CC(=O)Nc1ccc(Cl)c(C(F)(F)F)c1)CC(=O)NC1CCCCC1	M1 antag 26
CC(Oc1ccc(C(C)(C)C)cc1)c1ccnc2nc(/N=C/N(C)C)nn12 (stereo not given)	M1 antag 54
COc1ccccc1N(C)S(=O)(=O)c1ccc(C(=O)N(C)Cc2ccc(OC(F)F)cc2)cc1	M1 antag 26.7
CCCCCCSc1ccc([C@H]2N[C@@](C)(C(=O)OC)[C@H]3C(=O)N(C)C(=O)[C@@H]23)cc1	M1 antag 36
COc1cccc2c(=O)n(CC(=O)Nc3ccc(F)cc3F)ccc12	M1 antag 28
Cc1ccc(-c2ccc(CN3C(C)C(=O)N(Cc4cn(CC5CCCCC5)nn4)CCS3(=O)=O)cc2)cc1 (stereo not given)	none
CN(C)CCNC(=O)Nc1ccc(F)cc1F	none
Cc1nn(CC(=O)NCCN2CCCCCC2)c(=O)c2nn(-c3ccccc3)c(C)c12	none
CCN(CC)CC#CCC(O)(c1ccccc1)c1ccccc1	M1 antag 93
COc1ccccc1C(=O)NC(=O)COC(=O)c1cccc(C)c1O	CHO-K1 Ca ag 15
O=C(Nc1ccc(Oc2cccnc2)cc1)C1CCN(Cc2cc(Cl)ccc2O)CC1	none
CCc1c(C)nc2nc(SCc3ccccc3)[nH]n2c1=O	none
O=C(Nc1cccc(S(=O)(=O)N2CCCC2)c1)c1cccc(S(=O)(=O)N2CCOCC2)c1	M1 antag 29
OC(CNCCC(c1ccccc1)c1ccccc1)COc1ccccc1 (stereo not given)	M1 antag 31
COc1ccccc1N1CCN(C(=O)c2n[nH]c3ccccc23)CC1	none
CC(C)(O)C#Cc1ccc([C@@H]2C[C@H]3CN(c4ccccc4)C(=O)[C@]34CCCN24)s1	M1 antag 42
O=S(=O)(c1ccc(Cl)nc1)N1CCCCC1	none
CN(c1ccccc1)S(=O)(=O)c1cccc(NC(=O)CN2CCCc3ccccc32)c1	CHO-K1 Ca ag 15
CC(=O)c1cccc(NC(=O)c2ccc(S(=O)(=O)N3CCCC3)cc2)c1	M1 antag 25.3
CCOC(=O)C1CCCN(C(=O)Cc2ccc(C)cc2)C1 (stereo not given)	none
CCCCN1C(=O)C(=O)N(CC(=O)c2cc(C)n(C3CC3)c2C)C1=O	none
C[C@H]1CN([C@@H](C)CO)C(=O)Cc2cc(NC(=O)CCC(F)(F)F)ccc2O[C@H]1CN(C)S(=O)(=O)c1ccc(Cl)cc1	none
Cc1ccc(C(=O)NC(=S)NNC(=O)c2ccccc2)cc1	CHO-K1 Ca ag 20.4, M1 ag 36.3, CHO-K1 Ca antag 34.9
NS(=O)(=O)c1ccc(NC(=S)N2CCN(Cc3ccc(Cl)c(Cl)c3)CC2)cc1	CHO-K1 Ca ag 19
COc1ccc(-c2noc(N3CCCC(C(=O)Nc4cc(F)ccc4F)C3)n2)cc1 (stereo not given)	none
C(#Cc1ccccc1)C[N+]1(CC#Cc2ccccc2)CCCC1	M1 antag 39
Cc1cc(N2CCCC2)c(F)cc1/C=C\[N+](=O)[O-]	CHO-K1 Ca ag 25.0, M1 ag 28.1, CHO-K1 Ca antag 28.1
Fc1ccc(-c2nnc3ccc(N4CCCC4)nn23)cc1	M1 antag 102
CN(Cc1ccccc1)C(=O)c1[nH]cnc1C(=O)N[C@@H](Cc1ccccc1)C(=O)OC(C)(C)C	none
CCc1ccc2c(COC(=O)C3CC(=O)N(CCc4ccccc4)C3)cc(=O)oc2c1 (stereo not given)	none
Cc1cc(Nc2ccccc2F)n2nc(C)nc2n1	none

Screening data deposited in PubChem BioAssay by The Scripps Research Institute Molecular Screening Center.
